Measured values as given in the supplement of paper PMC10849652.
About 8,800 targets were measured; listed, in parts, are those with a hit and a random draw of the rest. About 0.5% of all pairs of compound and target were hits. Unmarked numbers belong to inactive results.

Assays:
Experiment in all cases: log2 fold change, soluble protein after heating vs DMSO (PISA); higher = thermal stabilisation; K562 lysate, 10 uM; active = over 0.2 and 3.5 SD of the protein, either way, in both replicates (recomputed)
erlotinib = compound: C#Cc1cccc(Nc2ncnc3cc(OCCOC)c(OCCOC)cc23)c1 [erlotinib]
Summary of the method: (§1)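 Quantification was by TMTpro 16plex LC-MS/MS with equalised channel sums, applied to the supernatant after 21,000xg for 90 min. Samples were crude K562 extract at 1 mg/mL protein in PBS pH 7.4 with 1 mM MgCl2, treated with 10 μM compound for 30 min, heated for 3 min across 48°C-58°C, pooled and brought to 0.5% NP-40 at 4°C. Values are log-two fold changes in thermal stability relative to solvent controls, from duplicates.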

[1] = compound: C/C(=N\NC(=O)C1=CC(=CC=C1)S(=O)(=O)N2CCOCC2)/C3=C(C=CC(=C3)Cl)O
Summary of the method: as §1

[2] = compound: C1=CC(=CC=C1C2=NC3=C(N2)C=C(C=C3)C(=O)N)OC4=CC=C(C=C4)Cl
Summary of the method: as §1

[3] = compound: C1=CC2=C(C=CC(=C2)/C=C\3/C(=O)NC(=NCC4=CC=CS4)S3)N=C1
Summary of the method: as §1

[4] = compound: C1=CC2=NC=CN=C2C=C1/C=C/3\C(=O)NC(=O)S3
Summary of the method: as §1

[5] = compound: C1=CC=C(C=C1)C2=NC(=C(N2)C3=CC=NC=C3)C4=CC(=C(C=C4)Cl)O
Summary of the method: as §1

[6] = compound: C1=CC=C2C(=C1)C3=NNC4=CC=CC(=C43)C2=O
Summary of the method: as §1

[7] = compound: C1CCN(C1)C(=O)NC2=CC=CC(=C2)NC3=NC=C(C(=N3)NCCC4=CN=CN4)Br
Summary of the method: as §1

[8] = compound: C1CN(CCC1(CC2=CC=C(C=C2)Cl)N)C3=NC=NC4=C3C=CN4
Summary of the method: as §1

IRAK-1-4 Inhibitor I = compound: C1COCCN1CCN2C3=CC=CC=C3N=C2NC(=O)C4=CC(=CC=C4)[N+](=O)[O-] [IRAK-1-4 Inhibitor I]
Summary of the method: as §1

Chain of UniProt Q9H3U1 (Q9H3U1 whole entry, looked up): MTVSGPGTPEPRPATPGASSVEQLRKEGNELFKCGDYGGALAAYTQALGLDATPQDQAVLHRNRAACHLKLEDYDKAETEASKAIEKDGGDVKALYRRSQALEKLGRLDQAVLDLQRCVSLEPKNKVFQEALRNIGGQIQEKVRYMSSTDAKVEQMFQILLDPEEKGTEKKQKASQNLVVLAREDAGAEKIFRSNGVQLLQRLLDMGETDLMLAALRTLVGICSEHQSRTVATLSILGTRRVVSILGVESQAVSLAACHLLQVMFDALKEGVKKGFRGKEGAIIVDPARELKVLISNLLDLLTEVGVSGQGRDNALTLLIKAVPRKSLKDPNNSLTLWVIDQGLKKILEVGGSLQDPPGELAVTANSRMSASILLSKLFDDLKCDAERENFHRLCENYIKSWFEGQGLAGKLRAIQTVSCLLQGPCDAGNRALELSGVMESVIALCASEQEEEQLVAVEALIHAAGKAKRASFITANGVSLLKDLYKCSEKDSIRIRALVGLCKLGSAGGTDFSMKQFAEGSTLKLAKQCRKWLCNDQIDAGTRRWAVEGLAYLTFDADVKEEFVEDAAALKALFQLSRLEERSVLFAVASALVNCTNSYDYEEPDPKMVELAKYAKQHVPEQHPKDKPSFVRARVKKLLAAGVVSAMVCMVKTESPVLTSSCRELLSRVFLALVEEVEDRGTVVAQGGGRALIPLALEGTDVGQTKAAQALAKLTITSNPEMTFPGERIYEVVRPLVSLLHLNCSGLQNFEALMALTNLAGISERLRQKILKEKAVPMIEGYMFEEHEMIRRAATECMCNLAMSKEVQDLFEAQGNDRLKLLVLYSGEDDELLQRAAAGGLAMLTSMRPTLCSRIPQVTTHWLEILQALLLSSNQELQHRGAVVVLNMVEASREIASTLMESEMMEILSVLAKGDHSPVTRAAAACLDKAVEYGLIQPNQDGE
Chain of UniProt A7E2V4 (A7E2V4 whole entry, looked up): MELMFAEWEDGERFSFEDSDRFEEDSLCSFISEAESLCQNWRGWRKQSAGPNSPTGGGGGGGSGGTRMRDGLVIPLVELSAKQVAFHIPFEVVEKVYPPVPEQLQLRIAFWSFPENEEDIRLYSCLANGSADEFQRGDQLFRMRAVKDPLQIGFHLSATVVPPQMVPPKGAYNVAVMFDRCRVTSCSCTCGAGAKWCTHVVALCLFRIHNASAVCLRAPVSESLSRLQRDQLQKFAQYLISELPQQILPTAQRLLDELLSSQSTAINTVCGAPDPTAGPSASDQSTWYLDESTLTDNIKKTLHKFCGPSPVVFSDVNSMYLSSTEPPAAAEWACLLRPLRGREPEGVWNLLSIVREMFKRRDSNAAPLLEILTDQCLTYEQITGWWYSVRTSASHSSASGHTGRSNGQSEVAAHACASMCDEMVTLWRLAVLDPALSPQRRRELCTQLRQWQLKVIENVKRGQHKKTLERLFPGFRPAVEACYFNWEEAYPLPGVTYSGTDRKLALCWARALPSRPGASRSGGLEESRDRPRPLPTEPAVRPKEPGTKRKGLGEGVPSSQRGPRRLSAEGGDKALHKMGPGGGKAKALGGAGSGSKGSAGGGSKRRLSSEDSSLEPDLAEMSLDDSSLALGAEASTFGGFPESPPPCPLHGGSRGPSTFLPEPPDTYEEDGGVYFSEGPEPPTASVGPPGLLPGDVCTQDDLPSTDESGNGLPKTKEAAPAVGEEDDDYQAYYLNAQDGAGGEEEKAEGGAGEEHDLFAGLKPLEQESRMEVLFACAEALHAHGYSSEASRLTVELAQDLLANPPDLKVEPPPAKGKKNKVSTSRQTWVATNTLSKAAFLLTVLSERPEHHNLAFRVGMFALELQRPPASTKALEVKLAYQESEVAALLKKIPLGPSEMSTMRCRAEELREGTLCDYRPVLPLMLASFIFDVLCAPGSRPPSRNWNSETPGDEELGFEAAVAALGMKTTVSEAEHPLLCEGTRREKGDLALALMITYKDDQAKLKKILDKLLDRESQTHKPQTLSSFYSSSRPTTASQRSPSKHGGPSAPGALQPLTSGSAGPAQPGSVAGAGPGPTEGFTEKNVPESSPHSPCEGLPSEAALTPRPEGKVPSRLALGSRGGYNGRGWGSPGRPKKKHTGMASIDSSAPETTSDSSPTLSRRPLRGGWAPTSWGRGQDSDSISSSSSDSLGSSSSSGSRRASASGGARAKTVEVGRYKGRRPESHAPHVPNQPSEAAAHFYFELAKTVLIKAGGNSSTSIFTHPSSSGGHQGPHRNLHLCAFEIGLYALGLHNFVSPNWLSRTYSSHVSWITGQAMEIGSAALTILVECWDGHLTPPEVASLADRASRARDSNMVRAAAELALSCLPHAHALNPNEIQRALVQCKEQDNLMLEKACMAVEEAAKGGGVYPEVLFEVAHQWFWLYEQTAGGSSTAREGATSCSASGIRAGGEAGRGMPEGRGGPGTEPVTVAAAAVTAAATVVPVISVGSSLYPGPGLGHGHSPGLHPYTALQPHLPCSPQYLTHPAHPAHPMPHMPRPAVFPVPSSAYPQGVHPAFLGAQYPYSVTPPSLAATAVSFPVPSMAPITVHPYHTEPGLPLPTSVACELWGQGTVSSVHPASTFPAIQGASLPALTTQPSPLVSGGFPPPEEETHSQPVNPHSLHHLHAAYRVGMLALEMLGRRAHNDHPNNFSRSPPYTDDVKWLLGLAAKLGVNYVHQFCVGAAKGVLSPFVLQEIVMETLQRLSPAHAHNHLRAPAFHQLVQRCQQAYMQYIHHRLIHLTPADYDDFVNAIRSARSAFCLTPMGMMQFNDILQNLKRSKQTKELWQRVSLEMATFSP
Chain of UniProt P15498 (P15498 whole entry, looked up): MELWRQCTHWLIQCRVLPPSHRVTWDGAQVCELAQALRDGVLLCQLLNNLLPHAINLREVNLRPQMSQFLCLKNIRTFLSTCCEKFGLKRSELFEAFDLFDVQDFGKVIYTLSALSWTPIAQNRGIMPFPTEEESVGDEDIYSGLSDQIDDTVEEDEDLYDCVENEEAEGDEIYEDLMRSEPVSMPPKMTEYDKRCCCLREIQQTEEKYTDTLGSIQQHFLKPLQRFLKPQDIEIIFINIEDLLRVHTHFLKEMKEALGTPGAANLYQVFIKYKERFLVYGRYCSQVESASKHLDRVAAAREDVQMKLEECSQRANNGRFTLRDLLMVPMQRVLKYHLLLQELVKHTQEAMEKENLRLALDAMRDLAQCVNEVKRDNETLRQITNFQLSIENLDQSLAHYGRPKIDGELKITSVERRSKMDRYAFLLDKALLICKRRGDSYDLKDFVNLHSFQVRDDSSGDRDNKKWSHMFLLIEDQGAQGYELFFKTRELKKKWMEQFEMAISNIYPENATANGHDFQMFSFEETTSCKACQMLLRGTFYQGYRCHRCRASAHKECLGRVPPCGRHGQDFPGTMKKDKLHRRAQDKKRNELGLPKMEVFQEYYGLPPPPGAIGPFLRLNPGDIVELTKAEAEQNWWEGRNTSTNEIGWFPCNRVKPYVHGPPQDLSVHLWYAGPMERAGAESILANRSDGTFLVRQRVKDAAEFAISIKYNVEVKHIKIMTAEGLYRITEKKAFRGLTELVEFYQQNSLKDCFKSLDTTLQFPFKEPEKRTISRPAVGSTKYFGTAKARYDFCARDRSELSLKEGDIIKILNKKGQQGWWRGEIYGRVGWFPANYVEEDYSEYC
Chain of UniProt P22695 (P22695 whole entry, looked up): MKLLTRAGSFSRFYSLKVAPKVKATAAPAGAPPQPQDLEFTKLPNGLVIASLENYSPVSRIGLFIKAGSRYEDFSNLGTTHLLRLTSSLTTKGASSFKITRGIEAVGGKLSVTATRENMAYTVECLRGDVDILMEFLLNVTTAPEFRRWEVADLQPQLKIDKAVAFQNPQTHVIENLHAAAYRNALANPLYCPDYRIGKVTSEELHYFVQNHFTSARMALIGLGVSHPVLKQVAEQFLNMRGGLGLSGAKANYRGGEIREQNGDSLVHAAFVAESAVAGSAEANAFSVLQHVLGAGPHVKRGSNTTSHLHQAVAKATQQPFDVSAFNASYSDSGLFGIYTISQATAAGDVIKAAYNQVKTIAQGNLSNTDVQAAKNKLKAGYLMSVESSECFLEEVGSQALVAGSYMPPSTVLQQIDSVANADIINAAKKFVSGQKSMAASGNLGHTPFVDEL
Chain of UniProt Q9H9H4 (Q9H9H4 whole entry, looked up): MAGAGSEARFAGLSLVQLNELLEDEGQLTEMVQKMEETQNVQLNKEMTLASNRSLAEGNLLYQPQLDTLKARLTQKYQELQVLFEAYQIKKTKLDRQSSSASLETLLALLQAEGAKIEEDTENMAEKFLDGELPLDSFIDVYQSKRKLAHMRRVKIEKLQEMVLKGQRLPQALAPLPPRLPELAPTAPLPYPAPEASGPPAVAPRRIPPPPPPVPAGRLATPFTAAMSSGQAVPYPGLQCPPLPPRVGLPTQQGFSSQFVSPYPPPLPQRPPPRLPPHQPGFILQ
Chain of UniProt Q9UPT9 (Q9UPT9 whole entry, looked up): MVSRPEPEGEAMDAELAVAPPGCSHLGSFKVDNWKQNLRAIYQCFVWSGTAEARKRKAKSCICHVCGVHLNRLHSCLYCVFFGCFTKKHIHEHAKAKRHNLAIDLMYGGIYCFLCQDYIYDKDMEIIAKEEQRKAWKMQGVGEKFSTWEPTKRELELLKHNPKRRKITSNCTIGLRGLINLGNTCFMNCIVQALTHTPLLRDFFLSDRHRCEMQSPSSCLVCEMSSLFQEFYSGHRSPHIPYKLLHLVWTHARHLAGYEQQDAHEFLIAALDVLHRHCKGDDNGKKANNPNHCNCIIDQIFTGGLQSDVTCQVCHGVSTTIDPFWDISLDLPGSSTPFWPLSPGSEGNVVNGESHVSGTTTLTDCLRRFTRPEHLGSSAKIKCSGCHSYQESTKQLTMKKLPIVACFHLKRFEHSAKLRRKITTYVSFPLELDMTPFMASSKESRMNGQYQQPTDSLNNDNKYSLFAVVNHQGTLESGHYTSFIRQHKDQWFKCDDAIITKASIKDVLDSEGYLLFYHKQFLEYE
Chain of UniProt Q9BRT2 (Q9BRT2 whole entry, looked up): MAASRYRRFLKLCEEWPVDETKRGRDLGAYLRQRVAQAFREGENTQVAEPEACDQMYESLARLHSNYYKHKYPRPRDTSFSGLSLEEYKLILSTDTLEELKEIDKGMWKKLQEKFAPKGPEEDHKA

Target | log2 fold change (erlotinib) | log2 fold change [1] | log2 fold change [2] | log2 fold change [3] | log2 fold change [4] | log2 fold change [5] | log2 fold change [6] | log2 fold change [7] | log2 fold change [8] | log2 fold change (IRAK-1-4 Inhibitor I)
UQCC2 (UniProt Q9BRT2) | 0.037 | 0.044 | -0.039 | 0.06 | 0.001 | -0.007 | 0 | -0.05 | -0.023 | 0.016
YDJC (UniProt A8MPS7) | -0.083 | 0.036 | -0.011 | -0.012 | -0.01 | 0.029 | -0.065 | -0.034 | 0.029 | -0.023
ZNF644 (UniProt Q9H582) | 0.192 | -0.085 | 0.071 | 0.075 | 0.066 | -0.115 | -0.04 | 0.036 | -0.037 | 0.035
VPS37B (UniProt Q9H9H4) | -0.046 | 0.078 | 0.059 | 0.002 | -0.011 | 0.031 | 0 | 0.043 | 0.098 | -0.012
ZNHIT6 (UniProt Q9NWK9) | 0.059 | 0.475 | 0.062 | 0.024 | -0.007 | -0.008 | -0.068 | 0 | 0.014 | 0.003
ZSWIM8 isoform 4 (UniProt A7E2V4) | 0.025 | 0.508 (active) | -0.053 | 0.02 | -0.044 | -0.021 | -0.163 | -0.239 | 0.109 | -0.122
XPO6 (UniProt Q96QU8) | 0.091 | -0.024 | -0.028 | 0.031 | -0.012 | -0.003 | -0.072 | -0.007 | -0.028 | 0.003
USP22 (UniProt Q9UPT9) | 0.072 | 0.019 | -0.025 | 0.048 | -0.022 | -0.003 | -0.013 | -0.021 | 0.004 | -0.005
ZNF451 (UniProt Q9Y4E5) | 0.036 | -0.064 | -0.007 | -0.002 | -0.032 | 0.002 | -0.014 | -0.096 | 0.026 | -0.009
WDR3 (UniProt Q9UNX4) | -0.036 | -0.013 | -0.044 | -0.012 | 0.027 | -0.015 | 0.026 | 0.007 | -0.04 | -0.02
ZZEF1 (UniProt O43149) | 0.008 | -0.019 | -0.012 | 0.019 | -0.012 | -0.009 | -0.017 | -0.011 | -0.009 | 0.017
USP9X (UniProt Q93008) | 0.034 | 0.013 | -0.008 | 0.015 | 0.014 | 0.003 | -0.019 | -0.005 | -0.013 | 0.022
ZFYVE19 (UniProt Q96K21) | -0.017 | -0.056 | 0.016 | -0.024 | -0.026 | 0.055 | 0.007 | -0.031 | 0.012 | -0.027
VPS41 (UniProt P49754) | 0.032 | 0.073 | -0.029 | 0.062 | -0.003 | 0.036 | -0.033 | -0.025 | 0.049 | -0.008
UNC45A (UniProt Q9H3U1) | 0.016 | 0.014 | -0.039 | -0.006 | 0.001 | -0.024 | -0.037 | -0.015 | -0.002 | -0.001
YRDC (UniProt Q86U90) | 0.009 | 0.03 | -0.001 | -0.018 | -0.021 | 0.036 | 0.081 | -0.065 | 0.006 | -0.02
WDR6 (UniProt Q9NNW5) | 0.001 | 0.01 | 0.002 | 0.026 | -0.01 | 0 | -0.014 | -0.02 | 0.021 | -0.011
VTN (UniProt P04004) | -0.065 | -0.006 | 0.003 | -0.033 | 0.107 | -0.096 | -0.129 | -0.065 | -0.042 | 0.043
ZMYM2 (UniProt Q9UBW7) | 0.036 | -0.049 | 0.038 | 0.073 | -0.022 | 0.053 | -0.05 | -0.209 | 0.116 | 0.07
VCPIP1 (UniProt Q96JH7) | -0.054 | -0.04 | -0.002 | 0.053 | -0.037 | 0.041 | 0.006 | 0 | 0.038 | -0.035
WDR20 isoform 7 (UniProt Q8TBZ3) | -0.001 | -0.105 | 0.043 | 0.04 | -0.117 | 0.094 | -0.016 | -0.05 | 0.092 | 0.026
WDR24 (UniProt Q96S15) | 0.023 | 0.014 | 0.029 | -0.042 | -0.018 | 0.058 | -0.012 | -0.034 | -0.007 | 0.034
USP8 (UniProt P40818) | -0.011 | -0.034 | 0.026 | -0.004 | -0.034 | 0.014 | -0.028 | -0.014 | 0.006 | -0.019
UQCRC2 (UniProt P22695) | 0 | -0.029 | 0.006 | -0.005 | -0.019 | 0.01 | 0.013 | -0.001 | 0.019 | 0.014
VAV1 (UniProt P15498) | 0.02 | 0.081 | -0.022 | 0.001 | -0.043 | 0.037 | -0.082 | -0.004 | -0.002 | -0.009
WDR7 (UniProt Q9Y4E6) | 0.05 | -0.076 | -0.016 | -0.059 | -0.001 | -0.005 | -0.038 | 0.018 | 0.042 | 0.01
